A selection: hits, their analogues and other compounds. The true share with any hit is near 3.2%.
Tau ThT inhib = inhibitors of human tau fibril formation, thioflavin T binding; P10636; recombinant tau K18 P301L, heparin-induced fibrillization, ThT fluorescence; Potency, µM (titrated, usually from 57.4 µM), most hits filed as inhibitors; actives 2.1% (n = 270,000); AID 1460; also: nearly all actives have a fitted effect of over 55% in size
Target sequence (P10636 561-689 P618L limits assumed): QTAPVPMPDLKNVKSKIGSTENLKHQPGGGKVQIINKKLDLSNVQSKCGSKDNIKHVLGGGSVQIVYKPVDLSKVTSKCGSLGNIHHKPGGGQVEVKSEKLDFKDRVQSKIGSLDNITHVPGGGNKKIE
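Fibril formation assay: tau K18 P301L at 15 uM with trace Alexa 594 label, heparin inducer 20 uM, pH 7 sodium acetate buffer, 37 C for 6 hr; endpoint ThT signal.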
Tau FP inhib = tau fibrillization inhibition (FP). P10636. K18 P301L tau heparin fibrillization, Alexa594 FP, 6 h. Potency, µM (highest dose often 57.7 µM), most hits filed as inhibitors. actives 0.39% (n = 280,000). AID 1468; also: nearly all actives have a fitted effect of over 55% in size
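Human tau K18 […] P301L fragment, 15 uM unlabeled plus 0.24 uM Alexa 594-labeled tau (final), with compound and 20 uM heparin in 100 mM sodium acetate pH 7; 6 hr at 37 C, then Alexa 594 FP read.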
RGS12 GoLoco inh = RGS12 GoLoco-Gai1 interaction inhibition. P63096. Gai1:RGS12 GoLoco peptide FP, rhodamine, 10 min. Potency, µM (highest dose often 61.6 µM), usual class: inhibitors. actives 0.44% (n = 230,000). AID 880; active = well fitted inhibition curve with a large enough effect, not every such curve was filed as active; inactive = no such curve, though single readings can be large or run the other way; also: nearly all actives have a fitted effect of over 30% in size
Target sequence (P63096 whole entry, looked up): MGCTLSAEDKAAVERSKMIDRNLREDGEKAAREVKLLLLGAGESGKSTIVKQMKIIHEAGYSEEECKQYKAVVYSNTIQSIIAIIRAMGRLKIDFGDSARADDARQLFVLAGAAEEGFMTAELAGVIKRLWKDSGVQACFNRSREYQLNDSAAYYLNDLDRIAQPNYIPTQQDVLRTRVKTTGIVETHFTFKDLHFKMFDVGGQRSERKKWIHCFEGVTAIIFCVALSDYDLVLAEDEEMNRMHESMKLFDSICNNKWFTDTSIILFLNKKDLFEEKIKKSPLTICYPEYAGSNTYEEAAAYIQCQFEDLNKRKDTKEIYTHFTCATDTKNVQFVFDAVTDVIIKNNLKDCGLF
TRb-SRC2 inh = TRbeta-SRC2 interaction inhibition. actives 0.065% (n = 280,000). Potency, µM (doses to about 106 µM), most hits filed as inhibitors. TRbeta-SRC2 peptide binding, fluorescence polarization; receptor liganded with 1 µM T3; also: nearly all actives have a fitted effect of over 50% in size
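Fluorescence polarization of 20 nM Texas Red SRC2 peptide (20-aa NR interaction domain) bound to 0.6 uM human TRb ligand-binding domain, with 1 uM T3, after 5 hr at ambient temperature; inhibition seen as decreased polarization.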
Tau fluor counter = counter-screen for tau fibril formation inhibitors; tau K18 P301L (four-repeat tau fragment) Alexa594 fluorescence, heparin fibrillization; Potency, µM (highest dose often 57.7 µM); actives 0.93% (n = 280,000); also: nearly all actives have a fitted effect of over 55% in size
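Human K18 P301L tau (15 uM unlabeled plus 0.24 uM Alexa 594-labeled, final) in 100 mM sodium acetate pH 7 was mixed with compound and 20 uM heparin and incubated 6 hr at 37 C.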
TexasRed fluor = counter-screen for TRb-SRC2 inhibitors: fluorescence interference; Potency, µM (highest dose often 106 µM); TRb/SRC2 Texas Red total fluorescence interference; actives 0.29% (n = 280,000); active = well fitted curve in either direction with a large enough effect; inconclusive = small, poorly fitted or top-dose-only effect
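Human TRβ ligand-binding domain (0.6 uM) and Texas Red SRC2 peptide (20 nM) in Tris buffer with 1 uM T3 and 5% DMSO were incubated with pinned compound for 5 hr at ambient temperature. Total fluorescence was computed as S + 2P (555/632 nm).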
Hits are given with their value; n = inactive; u = inconclusive; x = no result given; [ ] = dose if it differs, or a comment. Unless noted, calls follow the shape of the dose curve; as a rule, active = well fitted curve in the direction sought with a large enough effect; inconclusive = small, poorly fitted or top-dose-only effect, or another doubt; inactive = no such curve, though single readings can be large; an effect the other way counts as inactive or inconclusive.

SMILES | Tau ThT inhib | Tau FP inhib | RGS12 GoLoco inh | TRb-SRC2 inh | Tau fluor counter | TexasRed fluor
Cc1[nH][nH]c(=O)c1C(c1ccc(-c2ccc(Cl)c(Cl)c2)o1)c1c(C)[nH][nH]c1=O | 8.9µM | u | n | 14µM | u | n
CCCN1CCCc2cc(CN)ccc21 | 25µM | n | x | n | u | n
C=CC[C@@H]1[C@H](O)CC[C@@]2(C)[C@H]1CC[C@@H]1[C@@H]2CC[C@]2(C)C([C@H](C)CCCC(C)C)CC[C@@H]12 (stereo partly specified) | n | u | n | n | n | n
CCC1(c2ccc(OC)cc2)NC(=O)N(C)C1=O (stereo unspecified) | x | x | x | n | x | n
O=Cc1cc(N=Nc2cccc(C(=O)O)c2)ccc1O | 4µM | n | n | n | n | u
CCCOC(=O)c1cccc(NC(=O)CSc2nnc3cc(C)c4ccccc4n23)c1 | n | n | x | n | n | 2.8µM[quencher]
CCC(C(=O)OCC(=O)Nc1cc(Cl)cc(Cl)c1)c1ccccc1 (stereo unspecified) | n | 32µM | n | n | u | n
COc1cccc(CNc2ccc(N3CCC(C)CC3)cc2)c1OC | 18µM | u | n | n | u | n
COc1cc(OC)cc(-c2nnc3n2N=C(c2ccccc2OC)CS3)c1 | x | x | x | n | x | n
Oc1ccccc1-c1nc(-c2cccs2)c(-c2cccs2)[nH]1 | 14µM | u | x | n | 4.5µM[quencher] | n
Cl[Si](Cl)(c1ccccc1)c1ccccc1 | x | x | x | n | x | n
COc1cc(-n2nc(C)c3c2OC(N)=C(C#N)C3c2ccccc2)c(Cl)c(Br)c1O (stereo unspecified) | 3.5µM | n | n | n | u | n
Nc1ccc(/C=C/c2ccc3ncccc3c2)cc1 | 6.3µM | n | n | n | n | n
Cc1ccc2[nH]c(-c3ccc(F)cc3F)cc(=O)c2c1 | n | n | n | n | n | u
CCCc1cc(=O)[nH]c(SC(CC)C(=O)Nc2ccccc2C#N)n1 (stereo unspecified) | n | n | n | n | n | n
COc1ccc2nc(NC(=O)c3ccc(-c4cccc([N+](=O)[O-])c4)o3)sc2c1 | n | n | 2.2µM | n | n | n
C1=C(CCNc2ncnc3c2[nH]c2ccccc23)CCCC1 | u | n | n | n | 16µM[quencher] | u
C=CCOCC/C=C1/c2ccccc2C(OC)C1C (stereo unspecified) | n[11.5 µM] | n[11.6 µM] | x | n[11.2 µM] | n[11.6 µM] | n[11.2 µM]
O=C(CSc1nc2ccccc2c(=O)n1-c1ccc(F)cc1F)c1c[nH]c2ccccc12 | u | 28µM | n | n | u | n
Cc1sc2nc3c4ccccc4c(NCc4ccco4)nn3c(=O)c2c1C | 25.1µM | 35.5µM | n | n | u | n
COc1ccc(OC2C(O)COC2/C=C/C#Cc2ccc(F)cc2F)cc1 (stereo unspecified) | n[11.5 µM] | n[11.6 µM] | x | n[11.2 µM] | n[11.6 µM] | n[11.2 µM]
O=[N+]([O-])c1ccc2c(c1)S(=O)(=O)C=C2 | x | x | x | n | x | n
CC(=O)c1ccc(NS(=O)(=O)c2ccc3[nH]c4c(c3c2)CCCC4)cc1 | n | n | x | n | 8.9µM[quencher] | n
CCN(CC)S(=O)(=O)c1ccc(N/N=C/c2ccccc2OCC(=O)O)c([N+](=O)[O-])c1 | u | n | n | n | n | n
Nc1nc2ccc(S(=O)(=O)N3CCCCC3)cc2s1 | 32µM | u | n | n | n | n
SMILES | Tau ThT inhib | Tau FP inhib | RGS12 GoLoco inh | TRb-SRC2 inh | Tau fluor counter | TexasRed fluor
CC(C)CO/N=C1/C[C@@H](O)[C@@H](O)[C@@H]2[C@@H]3C(=O)N(Cc4ccc5c(c4)OCO5)C(=O)[C@H]3CC[C@H]12 | n[11.5 µM] | n[11.6 µM] | x | n[11.2 µM] | n[11.6 µM] | n[11.2 µM]
O=C(COc1ccccc1F)Nc1nnc(S(=O)(=O)N2CCCCCC2)s1 | 14µM | n | x | n | n | n
COc1cc(C2NC(=O)NC(C)=C2C(=O)OC(C)(C)C)ccc1OCC(=O)O (stereo unspecified) | n | n | n | n | n | n
S=C(NCCC(c1ccccc1)c1ccccc1)Nc1ccc(Cl)cc1 | n | 14µM | n | n | 8.9µM[quencher] | n
CC1=NN(c2ccccc2)C(=O)/C1=C/C=C/c1ccc(N(C)C)cc1 | 2µM | u | n | n | 2.5µM[quencher] | n
c1cnc2ccc3ncccc3c2c1 | u | n | n | n | n | n
O=C(ONc1ccc(N=NC(=O)c2ccccc2O)cc1)c1ccccc1 | 4.5µM | n | n | n | u | n
CCOC(=O)/C(C#N)=N/Nc1ccc(S(=O)(=O)N2CCc3ccccc32)cc1 | u | n | n | n | u | n
COc1cccc(-c2nc(SCC(=O)NCC3CCCO3)c(-c3ccc(F)cc3)[nH]2)c1 (stereo unspecified) | n | n | x | n | u | n
Fc1ccc(C(c2ccc(F)cc2)N2CCN(C/C=C\c3ccccc3)CC2)cc1 | n | n | n | n | n | n
COc1ccc(-c2[nH]c3ccccc3c2SCCNC(=O)c2ccc(S(=O)(=O)N(C)C)cc2)cc1 | n | n | x | n | 4µM[quencher] | n
Clc1cccc(Nc2nc(-c3ccncc3)nc3ccccc23)c1 | n | n | n | n | n | n
COc1cc2ccccc2nn1 | n | n | n | n | n | n
Cc1ccc(S(=O)(=O)/N=C2/C=C(Sc3ncn[nH]3)C(=O)c3ccccc32)cc1 | 3.55µM | 14.1µM | n | 28.2µM | u | n
O=C1C(c2c(O)[nH]c3ccccc23)=Nc2ccccc21 | u | n | n | n | u | n
COC(=O)CC1=COC2OCC3=CC[C@@H]1C32 (stereo partly specified) | n[11.5 µM] | n[11.6 µM] | x | n[11.2 µM] | n[11.6 µM] | n[11.2 µM]
O=[N+]([O-])c1cc(C(F)(F)F)cc([N+](=O)[O-])c1NN=C1CCCCC1 | 13µM | u | n | n | u | n
O=C(c1ccco1)[C@@H]1[C@@H]2C(=O)N(c3ccc(F)cc3)C(=O)[C@@H]2C2c3ccccc3C=CN21 (stereo partly specified) | 25µM | u | n | n | u | n
O=C1C2C3C=CC(C3=C(c3ccccc3)c3ccccc3)C2C(=O)N1Cc1ccccc1 (stereo unspecified) | n | n | 14.1µM | n | n | n
CCCN(CCC)S(=O)(=O)c1ccc(C(=O)Nc2cccc(-c3nc4ccccc4[nH]3)c2)cc1 | n | 25µM | x | n | u | n
CC[C@@H]1C(c2cccc(C)c2)=NN(c2ccccc2)[C@H]1C(=O)N1CCOC1=O | n | n | n | n | u | n
Cc1cc(N)ccc1N1CCCC1 | 7.1µM | 13µM | 14µM | 40µM | u | 45µM[fluorescent]
CCC1=C[C@@H]2CN(C1)Cc1c([nH]c3ccccc13)[C@@](C(=O)OC)(c1cc3c(cc1OC)N(C)[C@H]1[C@@](O)(C(=O)OC)[C@H](OC(C)=O)[C@]4(CC)C=CCN5CC[C@]31[C@@H]54)C2 | x | x | x | n | x | n
COC(=O)C1=C(C)N(C)C(=O)NC1c1cc(Cl)c(O)c(OC)c1 (stereo unspecified) | n | n | n | n | n | n
O=C(COc1ccccc1Cl)Nc1nnc(S(=O)(=O)N2CCCC2)s1 | u | n | x | n | u | n
CC1=CC23C(=O)C(C=C(CO)[C@@H](O)[C@]2(O)[C@H]1O)[C@H]1[C@@H](C[C@H]3C)C1(C)C (stereo partly specified) | x | x | x | n | x | n
C=CCOC(=O)C(C(C)=O)C(NC(=O)OC)c1cccc(C(F)(F)F)c1 (stereo unspecified) | n[11.5 µM] | n[11.6 µM] | x | n[11.2 µM] | n[11.6 µM] | n[11.2 µM]
S=C(S)NCCCn1ccnc1 | x | x | n[14.2 µM] | x | x | x

Screening data from PubChem BioAssay.
